PLK1 PBD block – qHTS for Inhibitors of PLK1-PDB (polo-like kinase 1 - polo-box domain): Primary Screen | hit rate 2.8% among 360,000 | Serine/threonine-protein kinase PLK1 (Homo sapiens), P53350 | AID 720504, 2013 | Plk1 PBD binding of FITC phosphopeptide, fluorescence polarization | Potency, µM, for inactives: max response, negative = inhibition, usual class: inhibitors; also: potency is read from the fitted curve at half-maximal effect; series mostly up to about 57 µM; % is scaled to controls: 0 for no effect and ±100 for the full control effect; nearly all actives have a fitted effect of over 65% in size
G9a block – qHTS Assay for Inhibitors of Histone Lysine Methyltransferase G9a. Histone-lysine N-methyltransferase EHMT2 (Homo sapiens), Q96KQ7. hit rate 8.8% among 350,000. AID 504332, 2011. Potency, µM (doses to about 102 µM), inactives show at the top dose activity, negative = inhibition, hits mostly inhibitors. G9a H3K9 monomethylation, AlphaScreen, 2 h; also: potency is read from the fitted curve at half-maximal effect; % is scaled to controls: 0 for no effect and ±100 for the full control effect; nearly all actives have a fitted effect of over 75% in size
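Using a bead-based AlphaScreen, monomethylated H3K9 product from 2 h room-temperature reactions (G9a 20 nM, peptide 500 nM, SAM 20 uM) was detected with 0.5 ug/mL rabbit anti-H3K9me1 antibody.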
JMJD2A Tudor inh – qHTS Assay for Inhibitors of JMJD2A-Tudor Domain. Lysine-specific demethylase 4A (Homo sapiens), O75164. AlphaScreen JMJD2A-Tudor / H3K4me3 peptide binding. Potency, µM (doses to about 114 µM), for the others: top-dose activity change, negative = inhibition, most hits filed as inhibitors. hit rate 4.4% among 390,000. AID 504339, 2011; also: potency is read from the fitted curve at half-maximal effect; % is scaled to controls: 0 for no effect and ±100 for the full control effect; nearly all actives have a fitted effect of over 50% in size
Target sequence (O75164 whole entry, looked up, the tested form may be a part): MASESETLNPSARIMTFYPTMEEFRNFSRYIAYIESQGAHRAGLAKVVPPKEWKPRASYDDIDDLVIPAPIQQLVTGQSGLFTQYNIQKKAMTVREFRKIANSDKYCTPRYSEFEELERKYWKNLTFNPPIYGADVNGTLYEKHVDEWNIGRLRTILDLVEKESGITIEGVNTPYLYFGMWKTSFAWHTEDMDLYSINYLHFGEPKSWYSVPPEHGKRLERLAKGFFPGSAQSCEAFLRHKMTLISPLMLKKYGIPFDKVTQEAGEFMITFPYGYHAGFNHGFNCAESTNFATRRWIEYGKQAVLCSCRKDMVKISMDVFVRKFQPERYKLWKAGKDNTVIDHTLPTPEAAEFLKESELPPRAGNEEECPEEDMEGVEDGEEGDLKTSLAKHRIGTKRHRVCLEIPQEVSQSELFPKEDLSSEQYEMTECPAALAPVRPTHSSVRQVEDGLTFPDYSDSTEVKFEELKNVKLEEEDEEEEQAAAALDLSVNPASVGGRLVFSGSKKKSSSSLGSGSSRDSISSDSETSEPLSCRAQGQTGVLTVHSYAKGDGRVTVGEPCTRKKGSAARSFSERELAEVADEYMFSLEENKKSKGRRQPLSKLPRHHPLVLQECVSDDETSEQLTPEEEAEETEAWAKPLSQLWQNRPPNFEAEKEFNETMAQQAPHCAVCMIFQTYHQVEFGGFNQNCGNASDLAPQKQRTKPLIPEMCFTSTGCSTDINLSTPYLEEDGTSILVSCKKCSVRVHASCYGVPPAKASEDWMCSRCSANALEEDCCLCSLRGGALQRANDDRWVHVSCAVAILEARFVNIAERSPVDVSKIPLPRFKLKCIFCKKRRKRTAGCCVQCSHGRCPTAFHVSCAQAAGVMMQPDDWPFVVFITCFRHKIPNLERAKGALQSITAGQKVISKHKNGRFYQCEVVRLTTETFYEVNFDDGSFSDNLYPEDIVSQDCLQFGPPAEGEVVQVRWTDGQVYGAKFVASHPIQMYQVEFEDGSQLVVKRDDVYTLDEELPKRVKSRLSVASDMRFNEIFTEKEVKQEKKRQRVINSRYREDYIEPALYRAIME
BAZ2B block – qHTS Assay for Inhibitors of BAZ2B; hit rate 4.4% among 360,000; Potency, µM (top dose mostly 114 µM), for the others: at the top dose activity change, negative = inhibition, hits mostly inhibitors; AlphaScreen BAZ2B-H3K14Ac peptide displacement; Bromodomain adjacent to zinc finger domain protein 2B (Homo sapiens), Q9UIF8; also: potency is read from the fitted curve at half-maximal effect; % is scaled to controls: 0 for no effect and ±100 for the full control effect; nearly all actives have a fitted effect of over 60% in size
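Multi-concentration screen (max 110 uM) measuring displacement of acetylated histone H3 peptide from BAZ2B by AlphaScreen, using 50 nM protein, 50 nM peptide and 10 ug/mL streptavidin donor plus Ni-chelate acceptor beads.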
PI5P4Ka inh – qHTS for Inhibitors of phosphatidylinositol 5-phosphate 4-kinase (PI5P4K) | Phosphatidylinositol 5-phosphate 4-kinase type-2 alpha (Homo sapiens), P48426 | PI5P4Kalpha enzyme, ADP-Glo luminescence, 60 min; hits give low values | AID 652105, 2013 | hit rate 1.2% among 330,000 | max response, %; active = max response of -50% or lower; inconclusive = between -30% and -50%; inactive = -30% or higher; also: value at the top dose of about 77 µM; % is scaled to controls: 0 for no effect and ±100 for the full control effect
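Luminescence from ADP-Glo served as readout of PI5P4Kalpha activity in a qHTS format. Reaction: enzyme, substrate, compound, ATP at 5 microM final, 60 min at RT.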
HP1b chromo inh – HTS for Inhibitors of HP1-beta Chromodomain Interactions with Methylated Histone Tails; AlphaScreen HP1-beta / biotin-H3K9me3 peptide binding; Potency, µM (highest dose often 114 µM), without a hit: at the top dose activity change, negative = inhibition, usual class: inhibitors; hit rate 0.56% among 390,000; also: potency is read from the fitted curve at half-maximal effect; nearly all actives have a fitted effect of over 70% in size
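Compound inhibition of the preformed complex between 50 nM HP1-beta and 50 nM biotinylated H3K9me3 peptide was read by AlphaScreen. Buffer was PBS pH 7.4 with 0.01% Tween-20. Incubations ran 30 min at room temperature, with 10 ug/mL donor/acceptor beads.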
The depositor's hits bear a star; ? = inconclusive; / = no result shown; [ ] = dose if it differs, or a comment. The list is not random: actives were taken first. Their share in the collection is about 12%. Unless noted, calls follow the shape of the dose curve; as a rule, active = well fitted curve in the direction sought with a large enough effect; inconclusive = small, poorly fitted or top-dose-only effect, or another doubt; inactive = no such curve, though single readings can be large; an effect the other way counts as inactive or inconclusive.

SMILES	PLK1 PBD block	G9a block	JMJD2A Tudor inh	BAZ2B block	PI5P4Ka inh	HP1b chromo inh
COC(CN(C(=O)CCl)C(C(=O)NC1CCCC(C)C1C)c1ccc(C)cc1)OC (centres undefined)	-6.4%	50.1µM*	-24.7%	-14.0%	0.5	21.2%
CN(C)CCCN(C(=O)c1cc(Cl)sc1Cl)c1nc2cc3c(cc2s1)OCO3	-14.0%	50.1µM*	?	?	5.0	-0.3%
COC(=O)CCCC[C@@H]1O[C@H](CCc2ccccc2)CC2=C1C(=O)OC(C)(C)O2	-2.1%	/	/	/	6.9	/
O=S(=O)(NCCc1cn2ccccc2n1)c1ccc2c(c1)OCCO2	-3.9%	-35.1%	-6.9%	5.6%	1.2	26.1%
Cc1ccc(-c2csc(N3CCN(CCCn4c(C(F)(F)F)nc5ccccc54)CC3)n2)cc1	-12.1%	44.7µM*	-34.3%	-38.1%	26.8	-4.5%
O=C(O)c1ccccc1Nc1ccc([N+](=O)[O-])cc1	-9.0%	?	-9.1%	-30.2%	-20.2	41.4%
CC(C)=CCC1=C(OCC(=O)O)C(=O)c2ccccc2C1=O	29.9µM*	?	-30.9%	-29.2%	-8.8	8.6%
CCC(=O)Nc1sc(Cc2ccccc2)c(C)c1C(N)=O	26.7µM*	/	?	?	-25.7	-20.3%
Cc1cc(O)c(CN2CCN(c3ccccc3)CC2)c2oc(=O)cc(C)c12	/	1.9%[59 µM]	-1.0%	9.7%	/	11.8%
O=S(=O)(NC1CCN(S(=O)(=O)c2ccc3c(c2)OCCO3)C1)c1c(F)cccc1F (centres undefined)	/	-7.5%[0.501 µM]	-9.3%	-5.5%	/	52.7%
O=C(NCC1CCCO1)c1ccc2c(c1)N(Cc1ccccc1)C(=O)CS2=O (centres undefined)	7.52µM*	-4.7%[59 µM]	?	3.8%	-29.2	-14.0%
CCc1ccc(C(=O)NNC(=O)CN2C(=O)NC3(CCCC3)C2=O)cc1	-0.4%	6.0%[12.7 µM]	-6.1%	-0.5%	-3.2	53.4%
COc1cccc(CNc2ccc(F)c(Cl)c2)c1	-3.7%	50.1µM*	25.8%	?	/	44.1%
CCOc1ccc2nc(NC(=O)CSc3nc(-c4ccccc4)c(C#N)c(=O)[nH]3)sc2c1	21.2µM*	?	50.1µM*	-26.8%	?	?
N#C/C(=C\c1ccc(O)c([N+](=O)[O-])c1)c1nc2ccccc2s1	23.8µM*	3.98µM*	20µM*	25.1µM*	-25.6	?
COc1ccccc1NS(=O)(=O)c1cccc(C(=O)NNC(=O)C(C)NC(=O)c2ccco2)c1 (centres undefined)	-4.1%	/	-11.4%	/	3.2	30.3%
C=CCn1c(CNC(=O)c2cccs2)nnc1SCC(=O)c1ccc(Br)cc1	-6.2%	-2.9%[59 µM]	-33.3%	-13.9%	/	21.7%
COC(=O)c1cn(C(=O)c2cc(C)cc(C)c2)c2ccccc12	21.2µM*	-0.9%[12.7 µM]	0.8%[11.4 µM]	8.9%	-12.2	4.9%
Cc1[nH]n(-c2ccccc2)c(=O)c1C=Nc1ccc(S(N)(=O)=O)cc1	-1.2%	?	-15.7%	-22.1%	8.4	-15.0%
COc1ccccc1/C=C/CN1CCCCC1	0.4%	28.2µM*	1.41µM*	79.4µM*	-2.2	?
NC(=O)CSc1nnc2ccc(-c3ccc(Cl)cc3)nn12	-10.3%	50.1µM*	-11.2%	89.1µM*	-2.0	27.7%
O=C(c1ccc(NS(=O)(=O)c2ccc(F)cc2)cc1)N1CCCCC1	-15.7%	44.7µM*	-7.5%	7.4%	-12.5	8.0%
CCNc1nc(C#N)nc(N2CCOCC2)n1	/	/	-12.3%[57.1 µM]	/	/	25.4%[57 µM]
COCC(C)n1c(SCC(=O)Nc2cccnc2Cl)nc2ccccc2c1=O (centres undefined)	-1.6%	/	/	/	3.0	/
COc1ccc(CN(CC2CCCO2)C(=O)c2cc3sccc3n2C)c(OC)c1 (centres undefined)	-7.1%	?	?	56.2µM*	6.9	-21.9%
Cc1cc(CNC[C@H]2O[C@@H](n3cnc(C(N)=O)n3)[C@H](O)[C@@H]2O)c(C)n1-c1cccnc1	-12.6%	/	-9.6%	/	5.0	38.2%
Cc1cccc(NS(=O)(=O)c2ccc(Cl)c(C(=O)Nc3ccccc3C)c2)c1	/	-5.6%[59 µM]	-9.2%	-10.2%	/	41.4%
